Experimental findings from PubChem BioAssay (Tox21) are described below.

A short description of experiment [1]: qHTS assay to identify small molecule agonists of the sonic hedgehog signaling (Shh) pathway (AID 1259368; calls by dose curve;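 also: NIH/3T3-derived 3T3Gli1-Luc cells carrying a stable Gli1-driven firefly luciferase reporter; series mostly up to about 92 µM; nearly all actives have a fitted effect of over 15% in size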). The essentials: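 3T3Gli1-Luc (NIH/3T3 clone, stable Gli1-Luc); 4 hr pre-incubation, then cpd in DMSO 24 hr, 37 C/5% CO2; luciferase reagent 30 min RT; luminescence.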
A general note: qHTS replaces the single test concentration by a dilution series.

Experiment [2] is described as follows: qHTS assay to identify small molecule antagonists of the sonic hedgehog signaling (Shh) pathway (AID 1259369; calls by dose curve; also: nearly all actives have a fitted effect of over 45% in size). In outline:
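3T3Gli1-Luc, conditioned-medium-stimulated, 24hr cpd, 37C/5% CO2; Gli1-driven firefly Luc luminescence after 30min RT with luciferase reagent. Cells plated 4hr before cpd.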

In experiment [3] the target is Estrogen receptor beta (Homo sapiens) (UniProt Q92731). Put plainly: qHTS assay to identify small molecule agonists of the estrogen receptor beta (ER-beta) signaling pathway (AID 1259377; active = well fitted activation curve with a large enough effect in the signal ratio in the repeat runs, not every such curve was filed as active; the % refers to the signal ratio). In outline: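 HEK293T ER-beta-UAS-bla; 2% charcoal-stripped FBS; cells pre-incubated 6 hr, compound 16 hr, 37C/5% CO2; LiveBLAzer B/G FRET substrate 2 h RT; fluorescence intensity read.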

For experiment [4] the target is unchanged. The experiment can be described thus: qHTS assay to identify small molecule antagonists of the estrogen receptor beta (ER-beta) signaling pathway (AID 1259378; active = well fitted inhibition curve with a large enough effect in the signal ratio in the repeat runs, not every such curve was filed as active; the % refers to the signal ratio). In outline:
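ER-beta-UAS-bla HEK293T (GripTite) cells in 2% charcoal-stripped FBS medium were preincubated 6 hr at 37C, dosed with compound, then stimulated with 1 nM E2 (final) for 16 hr; beta-lactamase reporter read by B/G FRET fluorescence after 2 hr substrate loading.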

A short description of experiment [5]: qHTS assay to identify small molecule agonists of the androgen receptor (AR) signaling pathway in the presence of an antagonist - cell viability counter screen (AID 1259379).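 Also: MDA-kb2 human breast cancer cells carrying an MMTV luciferase reporter; series mostly up to about 92 µM; nearly all actives have a fitted effect of over 25% in size.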 The essentials:
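Cells: MDA-kb2 (MMTV-luc, AR and GR elements), 3,000/well, 5 hr settle. Added: nilutamide 3.0uM final, then compounds (15 conc.). Incubation: 16 hr, 37C, no CO2. Read-out: CellTiter-Fluor, 1 hr, fluorescence.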

Experiment [6] is described as follows: qHTS assay to identify small molecule agonists of the estrogen receptor beta (ER-beta) signaling pathway - cell viability counter screen (AID 1259380). Also: nearly all actives have a fitted effect of over 30% in size. In outline: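 HEK293T ER-beta-UAS-bla; 2% CS-FBS; 6 hr pre-plate, 16 hr cpd at 37C/5% CO2; LiveBLAzer read first, then CellTiter-Glo 30 min RT, luminescence.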
Experiment [7] deals with Androgen receptor (Homo sapiens) (UniProt P10275). The experiment can be described thus: qHTS assay to identify small molecule agonists of the androgen receptor (AR) signaling pathway in the presence of an antagonist (AID 1259381; calls by dose curve; also: nearly all actives have a fitted effect of over 15% in size). In outline:
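MDA-kb2 cells, 3,000/well, rested 5hr at 37C/0% CO2 → nilutamide 3.0uM final or buffer → compounds, 15 conc. → 16hr at 37C → ONE-Glo, 30min RT → luminescence.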

Experiment [8] in a line: qHTS assay to identify small molecule antagonists of the estrogen receptor beta (ER-beta) signaling pathway - cell viability counter screen (AID 1259382). Also: series mostly up to about 92 µM; nearly all actives have a fitted effect of over 55% in size. The essentials:
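Cells: ER-beta-UAS-bla HEK293T, 2,000/well, 2% CS-FBS, 6 hr settle. Cpd + E2 (1nM final), 16 hr, 37C/5% CO2. Bla FRET substrate 2 hr RT, then CellTiter-Glo 30 min RT, luminescence.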

For experiment [9], the target named is Estrogen receptor (Homo sapiens) (UniProt P03372). Put plainly: qHTS assay to identify small molecule agonists of the estrogen receptor alpha (ER-alpha) signaling pathway in the presence of an antagonist (AID 1259383; calls by dose curve; also: top concentration of the series differs between compounds; nearly all actives have a fitted effect of over 15% in size). In outline: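 VM7Luc4E2, endog. ER-alpha + 4×ERE-luc; charcoal-stripped FBS, phenol red-free, 5 d; 24hr plating; +10.0nM ICI-182,780 (final); cpds 15 conc, 22hr, 37C/5% CO2; ONE-Glo luminescence.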

A short description of experiment [10]: qHTS assay to identify small molecule agonists or antagonists of the thyroid stimulating hormone receptor (TSHR) signaling pathway - wild type cell line counter screen (AID 1259384; calls by dose curve). The essentials:
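Wild-type HEK293 cells were plated 18 h at 37 C/5% CO2, pin-dosed with compound plus Ro20-1724 medium, held 30 min at room temperature, then given cAMP-d2 and anti-cAMP-cryptate; fluorescence was read after 1 h. Fifteen concentrations, triplicate.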

The nature of experiment [11]: qHTS assay to identify small molecule agonists of the estrogen receptor alpha (ER-alpha) signaling pathway in the presence of an antagonist - cell viability counter screen (AID 1259386).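 Also: series mostly up to about 92 µM; cells exposed to compounds for 22 h at 37 °C before the viability read; nearly all actives have a fitted effect of over 30% in size.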 The essentials:
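VM7Luc4E2, stripped-serum pre-culture 5 d; 24hr plating; +ICI-182,780 10.0nM final; cpds 15 conc, 22hr, 37C/5% CO2; CellTiter-Fluor added at 21hr, fluorescence 1hr later.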

Experiment [12] concerns the target Progesterone receptor (Homo sapiens) (UniProt P06401). The experiment can be described thus: qHTS assay to identify small molecule agonists of the progesterone receptor (PR) signaling pathway (AID 1346784; calls by dose curve; also: nearly all actives have a fitted effect of over 30% in size; also: potency is read from the fitted curve at half-maximal effect). In outline:
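Beta-lactamase reporter read-out: after 16 hr compound treatment at 37C and a further 2 hr at room temperature with LiveBLAzer B/G FRET substrate, fluorescence was measured in PR-UAS-bla HEK 293T cells grown in 2% charcoal-stripped serum.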

For experiment [13] the target is unchanged. Put plainly: qHTS assay to identify small molecule antagonists of the progesterone receptor (PR) signaling pathway (AID 1346795; active = well fitted inhibition curve with a large enough effect in the signal ratio in the repeat runs, not every such curve was filed as active; the % refers to the signal ratio). In outline: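 Read-out is fluorescence from the LiveBLAzer B/G FRET substrate, cleaved by a UAS-controlled beta-lactamase in PR-UAS-bla HEK293T cells after 16 hr exposure to compound plus 1 nM promegestone (final), followed by 2 hr at room temperature.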

Experiment [14] is described as follows: qHTS assay to identify small molecule antagonists of the progesterone receptor (PR) signaling pathway - cell viability counter screen (AID 1346798).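 Also: HEK293T PR-UAS-bla cells stimulated with the agonist R5020; series mostly up to about 92 µM; nearly all actives have a fitted effect of over 50% in size.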 The essentials:
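HEK293T PR-UAS-bla, 2% charcoal-stripped FBS; 4 hr pre-plate; cpd + R5020, 16 h 37C; LiveBLAzer read first; then CellTiter-Glo 30 min RT, luminescence.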

Experiment [15] can be described thus: qHTS assay to identify small molecule agonists of the progesterone receptor (PR) signaling pathway - cell viability counter screen (AID 1346799; calls by dose curve; also: nearly all actives have a fitted effect of over 45% in size). In outline:
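Luminescence from CellTiter-Glo, added after the beta-lactamase FRET read in the same wells, gave cytotoxicity in PR-UAS-bla HEK293T cells treated with compounds for 16 hr at 37C.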

The nature of experiment [16]: qHTS assay to identify small molecule antagonists of the TGF-beta/Smad signaling pathway - cell viability counter screen (AID 1346824). Also: nearly all actives have a fitted effect of over 50% in size. The essentials:
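SBE-bla HEK 293T cells were plated overnight at 37 C, then given compounds in DMSO plus TGF-beta1 (added as 0.25 ng/mL solution) for 5 hr. After the bla read, CellTiter-Glo was added to the same wells and luminescence read after 30 min at room temperature.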

Experiment [17] is described as follows: qHTS assay to identify small molecule agonists of the TGF-beta/Smad signaling pathway - cell viability counter screen (AID 1346829). Also: top concentration of the series differs between compounds; nearly all actives have a fitted effect of over 45% in size. The essentials: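 In parallel with the Smad reporter read, viability of HEK 293T cells stably carrying SBE-bla is quantified by ATP luminescence following 5 hr compound treatment.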
The nature of experiment [18]: qHTS assay to identify small molecule agonists of the TGF-beta/Smad signaling pathway (AID 1346859; active = well fitted activation curve with a large enough effect in the signal ratio in the repeat runs, not every such curve was filed as active; the % refers to the signal ratio; also: series mostly up to about 77 µM). The essentials: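 SBE-bla HEK 293T, 4,000 cells/well, plated o/n; cpd in DMSO, 5 hr, 37 C/5% CO2; B/G FRET substrate 2 hr RT; ex 405, em 460/530 nm.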
In experiment [19] the target is Thyrotropin-releasing hormone receptor (Homo sapiens) (UniProt P34981). Put plainly: qHTS assay to identify small molecule antagonists of the thyrotropin-releasing hormone receptor (TRHR) signaling pathway (AID 1346877; active = well fitted inhibition curve with a large enough effect in the repeat runs, not every such curve was filed as active; also: series mostly up to about 51 µM). The essentials:
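Intracellular calcium fluorescence, read kinetically every second over 3 min, reports TRH-evoked signalling in HEK293 cells carrying TRHR. Test compounds were added 5 min ahead of a 1 nM TRH challenge.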

The target of experiment [20] is Thyrotropin receptor (Homo sapiens) (UniProt P16473). The experiment can be described thus: qHTS assay to identify small molecule antagonists of the thyroid stimulating hormone receptor (TSHR) signaling pathway (AID 1259385; calls by dose curve; also: nearly all actives have a fitted effect of over 20% in size). In outline: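 TSHR-HEK293 cells were plated and held 18 h at 37C/5% CO2, then given compound plus Ro20-1724 and stimulated with TSH at 1.5 ng/mL final. After 30 min at room temperature, cAMP was detected with cAMP-d2/anti-cAMP-cryptate (1 h) by fluorescence.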

A number with no mark means an inactive call. Results filed as inconclusive are left out. The source made the active and inactive calls. Unless noted, calls follow the shape of the dose curve; as a rule, active = well fitted curve in the direction sought with a large enough effect in the repeat runs; inconclusive = weak or mixed curves; inactive = no such curve, though single readings can be large; an effect the other way counts as inactive or inconclusive.
% is scaled to controls: 0 for no effect and ±100 for the full control effect.

Chain of Thyrotropin-releasing hormone receptor (Homo sapiens) (P34981 whole entry, looked up): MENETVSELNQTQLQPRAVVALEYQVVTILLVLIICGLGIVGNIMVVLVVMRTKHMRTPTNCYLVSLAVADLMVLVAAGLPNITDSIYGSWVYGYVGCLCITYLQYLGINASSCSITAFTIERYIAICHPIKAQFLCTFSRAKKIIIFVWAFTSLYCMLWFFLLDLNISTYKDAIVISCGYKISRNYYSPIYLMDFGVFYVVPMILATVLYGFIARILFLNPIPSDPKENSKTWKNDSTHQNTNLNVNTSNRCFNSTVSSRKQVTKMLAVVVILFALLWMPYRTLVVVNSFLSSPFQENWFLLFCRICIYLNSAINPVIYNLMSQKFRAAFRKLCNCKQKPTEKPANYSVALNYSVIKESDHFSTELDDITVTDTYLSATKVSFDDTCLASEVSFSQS
Chain of Estrogen receptor beta (Homo sapiens) (Q92731 whole entry, looked up): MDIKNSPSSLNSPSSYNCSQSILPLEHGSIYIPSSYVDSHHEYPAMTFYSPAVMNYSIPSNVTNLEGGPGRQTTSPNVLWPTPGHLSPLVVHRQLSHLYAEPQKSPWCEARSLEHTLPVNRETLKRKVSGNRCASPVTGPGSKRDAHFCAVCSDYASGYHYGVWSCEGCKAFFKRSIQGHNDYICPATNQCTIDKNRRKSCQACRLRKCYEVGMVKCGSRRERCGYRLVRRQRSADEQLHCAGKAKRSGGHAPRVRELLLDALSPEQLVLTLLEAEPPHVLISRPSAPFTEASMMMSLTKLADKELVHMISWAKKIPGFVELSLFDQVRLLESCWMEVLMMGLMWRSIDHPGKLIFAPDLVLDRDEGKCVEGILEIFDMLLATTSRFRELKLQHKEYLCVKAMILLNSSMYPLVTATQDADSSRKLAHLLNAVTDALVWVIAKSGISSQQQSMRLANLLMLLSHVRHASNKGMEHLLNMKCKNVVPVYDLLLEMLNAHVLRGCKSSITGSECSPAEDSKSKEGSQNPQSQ
Chain of Estrogen receptor (Homo sapiens) (P03372 whole entry, looked up): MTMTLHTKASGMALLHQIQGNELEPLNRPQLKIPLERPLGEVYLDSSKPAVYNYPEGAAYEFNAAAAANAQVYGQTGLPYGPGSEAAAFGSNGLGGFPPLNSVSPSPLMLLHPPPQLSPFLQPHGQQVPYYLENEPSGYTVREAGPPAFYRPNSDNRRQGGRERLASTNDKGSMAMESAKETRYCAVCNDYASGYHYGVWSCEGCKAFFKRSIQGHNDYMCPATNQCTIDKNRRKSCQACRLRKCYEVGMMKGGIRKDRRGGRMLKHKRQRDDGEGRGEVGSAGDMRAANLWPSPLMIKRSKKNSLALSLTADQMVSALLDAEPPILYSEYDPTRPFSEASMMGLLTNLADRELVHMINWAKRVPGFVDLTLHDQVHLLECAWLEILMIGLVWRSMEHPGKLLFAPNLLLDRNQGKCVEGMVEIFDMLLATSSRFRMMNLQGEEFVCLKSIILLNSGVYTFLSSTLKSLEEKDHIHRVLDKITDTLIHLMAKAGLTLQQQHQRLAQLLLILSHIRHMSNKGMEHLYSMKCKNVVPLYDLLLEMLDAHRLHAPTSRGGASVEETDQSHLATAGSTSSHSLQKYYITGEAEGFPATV
Chain of Thyrotropin receptor (Homo sapiens) (P16473 whole entry, looked up): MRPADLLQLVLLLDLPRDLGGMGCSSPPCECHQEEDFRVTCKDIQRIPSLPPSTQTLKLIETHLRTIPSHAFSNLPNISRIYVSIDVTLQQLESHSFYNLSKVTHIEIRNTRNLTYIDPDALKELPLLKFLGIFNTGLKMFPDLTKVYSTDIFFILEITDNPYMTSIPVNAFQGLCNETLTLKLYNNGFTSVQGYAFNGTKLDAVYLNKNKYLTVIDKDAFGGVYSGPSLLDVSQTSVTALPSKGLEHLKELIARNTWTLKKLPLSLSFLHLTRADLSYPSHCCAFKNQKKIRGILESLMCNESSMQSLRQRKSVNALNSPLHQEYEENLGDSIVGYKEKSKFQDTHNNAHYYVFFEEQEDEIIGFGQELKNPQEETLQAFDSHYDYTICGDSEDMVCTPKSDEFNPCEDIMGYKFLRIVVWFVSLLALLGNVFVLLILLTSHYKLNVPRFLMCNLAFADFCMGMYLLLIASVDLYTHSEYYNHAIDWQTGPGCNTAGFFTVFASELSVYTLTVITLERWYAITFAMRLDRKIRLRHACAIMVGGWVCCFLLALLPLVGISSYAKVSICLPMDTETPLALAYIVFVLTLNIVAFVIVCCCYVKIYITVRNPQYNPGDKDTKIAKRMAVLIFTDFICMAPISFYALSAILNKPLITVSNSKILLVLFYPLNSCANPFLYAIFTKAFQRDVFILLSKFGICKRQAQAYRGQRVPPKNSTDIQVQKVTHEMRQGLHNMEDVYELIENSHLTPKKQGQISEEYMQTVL
Chain of Progesterone receptor (Homo sapiens) (P06401 whole entry, looked up): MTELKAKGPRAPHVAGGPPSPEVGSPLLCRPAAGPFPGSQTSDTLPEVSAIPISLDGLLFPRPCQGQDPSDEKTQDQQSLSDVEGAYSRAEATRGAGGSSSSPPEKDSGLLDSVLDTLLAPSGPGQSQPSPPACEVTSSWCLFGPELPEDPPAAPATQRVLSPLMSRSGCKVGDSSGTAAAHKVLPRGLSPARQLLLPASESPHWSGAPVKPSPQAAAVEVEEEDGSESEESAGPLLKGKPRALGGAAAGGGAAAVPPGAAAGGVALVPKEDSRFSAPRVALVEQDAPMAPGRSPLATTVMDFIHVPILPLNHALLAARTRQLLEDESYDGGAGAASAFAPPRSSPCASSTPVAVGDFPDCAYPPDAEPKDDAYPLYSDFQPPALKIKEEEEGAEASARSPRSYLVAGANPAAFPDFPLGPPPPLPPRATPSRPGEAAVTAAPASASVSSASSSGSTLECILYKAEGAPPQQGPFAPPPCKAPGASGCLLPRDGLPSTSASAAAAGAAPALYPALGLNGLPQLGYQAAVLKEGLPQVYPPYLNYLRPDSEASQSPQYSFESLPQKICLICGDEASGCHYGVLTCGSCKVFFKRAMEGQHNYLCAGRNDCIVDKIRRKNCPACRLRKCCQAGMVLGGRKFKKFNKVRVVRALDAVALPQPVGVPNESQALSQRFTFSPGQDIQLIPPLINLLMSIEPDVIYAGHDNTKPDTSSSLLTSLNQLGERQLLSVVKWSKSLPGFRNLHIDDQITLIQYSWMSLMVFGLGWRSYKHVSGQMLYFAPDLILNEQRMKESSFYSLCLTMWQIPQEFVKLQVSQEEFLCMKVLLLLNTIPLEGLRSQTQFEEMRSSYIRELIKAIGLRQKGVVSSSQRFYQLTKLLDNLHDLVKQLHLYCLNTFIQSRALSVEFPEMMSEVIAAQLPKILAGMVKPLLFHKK
Chain of Androgen receptor (Homo sapiens) (P10275 whole entry, looked up): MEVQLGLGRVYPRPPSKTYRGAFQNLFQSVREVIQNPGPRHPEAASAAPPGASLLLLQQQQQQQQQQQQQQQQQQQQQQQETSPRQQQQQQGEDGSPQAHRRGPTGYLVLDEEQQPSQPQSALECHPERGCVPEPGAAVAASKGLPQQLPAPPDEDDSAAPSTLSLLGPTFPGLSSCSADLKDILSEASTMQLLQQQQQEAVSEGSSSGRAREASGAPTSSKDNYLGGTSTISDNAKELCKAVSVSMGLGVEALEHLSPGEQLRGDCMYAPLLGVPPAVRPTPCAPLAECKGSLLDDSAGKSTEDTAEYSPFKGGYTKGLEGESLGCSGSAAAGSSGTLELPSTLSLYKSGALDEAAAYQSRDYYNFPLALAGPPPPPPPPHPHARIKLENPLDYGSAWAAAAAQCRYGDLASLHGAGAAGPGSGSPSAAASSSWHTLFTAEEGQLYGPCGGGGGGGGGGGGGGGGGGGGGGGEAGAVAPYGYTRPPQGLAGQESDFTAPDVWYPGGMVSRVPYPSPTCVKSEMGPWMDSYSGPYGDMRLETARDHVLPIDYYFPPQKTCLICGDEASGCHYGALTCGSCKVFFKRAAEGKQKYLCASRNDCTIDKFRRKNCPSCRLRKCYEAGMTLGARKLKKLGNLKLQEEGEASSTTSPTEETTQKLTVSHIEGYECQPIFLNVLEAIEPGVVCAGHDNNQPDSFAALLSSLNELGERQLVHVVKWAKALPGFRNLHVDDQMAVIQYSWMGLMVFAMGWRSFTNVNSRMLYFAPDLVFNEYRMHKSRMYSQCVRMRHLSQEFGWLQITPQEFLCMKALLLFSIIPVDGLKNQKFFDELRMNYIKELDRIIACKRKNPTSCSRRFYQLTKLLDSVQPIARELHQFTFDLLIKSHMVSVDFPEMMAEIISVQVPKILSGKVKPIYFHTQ

Turning to `CCC(C)(C)C(=O)O`, the Potency result in [1], in experiment [2], in [3], in experiment [4], in experiment [5] and in experiment [6] was “inactive” each time. For the same compound, the Potency entry in experiment [7], in experiment [8], in [9], in experiment [10], in [11] and in experiment [12] was “inactive” throughout. The Potency result in [13], in experiment [14], in experiment [15], in experiment [17] and in [18] was “inactive” throughout. Also, the result in experiment [16] and in experiment [19] was inactive.
Regarding `O=C(c1ccccc1)C1CCC1`, the Potency result in [1], in [2], in experiment [3], in experiment [4], in [5] and in [6] was “inactive” in each case. Also, the Potency result in experiment [8], in experiment [9], in experiment [10], in experiment [20], in experiment [11] and in experiment [12] was “inactive” each time. Besides, the Potency entry in [14], in experiment [17] and in experiment [18] was “inactive” in each case. Moreover, the compound was called inactive in experiment [19].
For `O=C(C(=O)c1ccco1)c1ccco1`, the Potency entry in [1], in experiment [2], in experiment [3], in [4], in [5] and in [6] was “inactive” in each case. In addition, the Potency entry in [8], in experiment [20], in experiment [11], in [13], in experiment [14] and in experiment [17] was “inactive” each time. Besides, the Potency result in experiment [18] is “inactive”. Moreover, the Potency in [12] is 2.75 µM (active).
With `CCOc1ncc(F)c(=O)[nH]1`, the Potency result in [1], in experiment [2], in experiment [3], in experiment [4], in [5] and in experiment [6] was “inactive” each time. Besides, the Potency result in [8], in experiment [10], in experiment [20], in experiment [11], in [12] and in experiment [13] was “inactive” in each case. The Potency result in experiment [14], in experiment [17] and in experiment [18] was “inactive” each time. Moreover, the call in experiment [16] and in experiment [19] was inactive.
With `C=C(C)C(=O)OCCC(F)(F)C(F)(F)C(F)(F)C(F)(F)C(F)(F)C(F)(F)F`, the Potency entry in experiment [1], in experiment [2], in experiment [3], in experiment [4], in experiment [5] and in experiment [6] was “inactive” throughout. Further, the Potency result in experiment [8], in experiment [9], in experiment [10], in experiment [20], in experiment [11] and in [12] was “inactive” each time. In addition, the Potency result in experiment [13], in experiment [14] and in experiment [18] was “inactive” throughout. In addition, the compound was classed as inactive in [16] and in experiment [19].
As for `Cc1cccc(C)c1NC(=O)c1cc(S(N)(=O)=O)c(Cl)cc1O`, the Potency entry in experiment [1], in experiment [2], in experiment [3], in [4], in experiment [5] and in experiment [6] was “inactive” throughout. Also, the Potency result in experiment [8], in experiment [10], in [20], in experiment [11], in experiment [12] and in experiment [13] was “inactive” each time. Besides, the Potency entry in experiment [14], in experiment [15], in experiment [17] and in [18] was “inactive” throughout. For the same compound, the compound was called inactive in [19].
As for `CS(=O)(=O)c1ccc([C@@H](C[C@H]2CCC(=O)C2)C(=O)Nc2cnccn2)cc1Cl`, the Potency result in experiment [1], in [2], in experiment [3], in experiment [4], in experiment [5] and in experiment [6] was “inactive” in each case. Besides, the Potency result in experiment [8], in [10], in experiment [11], in experiment [12], in experiment [13] and in experiment [14] was “inactive” each time. The Potency entry in experiment [15], in experiment [17] and in [18] was “inactive” throughout. In addition, the compound was classed as inactive in experiment [16] and in experiment [19].
For the compound `CCCCCCCCCCCCCCN(C)C`, the activity change in experiment [1] was 1.14% [at 18.9 µM, active compounds read high]. Further, the activity change, negative = inhibition in experiment [2] is 19.6% [at 19 µM]; in [13] it was 5.91% [at 18.9 µM]. Further, the activation in [3] was -2.25% [at 19 µM]; in [9] it was 2.36% [at 19 µM]; in [18], -0.505% [at 15.8 µM]. In addition, the activity, negative = inhibition in experiment [4] is 3.58% [at 19 µM]; in [19] it was 0.781% [at 10.5 µM]. The activity change, negative = cytotoxicity in experiment [5] is -0.611% [at 19 µM]; in experiment [6] it was -12.9% [at 19 µM]; in [8], -7.95% [at 19 µM]; in experiment [11] it was -8.37% [at 19 µM]; in experiment [14], 2.26% [at 18.9 µM]; in [17], 4.77% [at 15.8 µM]. Further, in [10], the cAMP activity change is -2.36% [at 18.9 µM, active compounds read high]. In addition, the Potency in [12] is 0.738 µM (active). Also, in experiment [16], the viability change, negative = cytotoxic is -8.55% [at 15.8 µM].
